According to PubChem BioAssay (NCATS):
Inconclusive results are not listed. A call without a number means that no potency is given here. Values without a mark were called inactive. Active and inactive are the calls of the source. Calls come from the whole dose curve; as a rule, active = well fitted curve in the direction sought with a large enough effect; inconclusive = small, poorly fitted or top-dose-only effect, or another doubt; inactive = no such curve, though single readings can be large; an effect the other way counts as inactive or inconclusive.

How the values were obtained:
[1] = Quantitative highthroughput screen to assess conditional lethalithy of NOMO1 cells grown in RPMI1640 with untreated serum (RPMI+s) (AID 1963876); note: nearly all actives have a fitted effect of over 35% in size; note: potency is the fitted concentration of half-maximal effect
Outline: (§1)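 Each medium arm—HPLM with 10% dialyzed FBS, or RPMI1640 with 5 mM glucose and 10% untreated or dialyzed FBS—was screened against an 11-point, 3-fold compound titration for 48 h at 37 °C, with CellTiter-Glo luminescence as endpoint.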

[2] = Quantitative highthroughput screen to assess conditional lethalithy of NOMO1 cells grown in Human Plasma-Like Medium with dialyzed fetal bovine serum (HPLM+ds) (AID 1963878); note: nearly all actives have a fitted effect of over 35% in size; note: potency is the fitted concentration of half-maximal effect
Outline: as §1

[3] = Quantitative highthroughput screen to assess conditional lethalithy of P12 Ichikawa cells grown in Human Plasma-Like Medium with dialyzed fetal bovine serum (HPLM+ds) (AID 1963879); settings: Potency: viability; note: nearly all actives have a fitted effect of over 35% in size; note: potency is the fitted concentration of half-maximal effect; for viability: series mostly up to about 46 µM
Outline: as §1

[4] = Quantitative highthroughput screen to assess conditional lethalithy of P12 Ichikawa cells grown in RPMI1640 with dialyzed fetal bovine serum (RPMI+ds) (AID 1963880); settings: Potency: P12-Ichikawa viability; note: nearly all actives have a fitted effect of over 35% in size; note: potency is the fitted concentration of half-maximal effect
Outline: as §1

[5] = Quantitative highthroughput screen to assess conditional lethalithy of P12 Ichikawa cells grown in RPMI1640 with untreated serum (RPMI+s) (AID 1963881); settings: Potency: viability; note: nearly all actives have a fitted effect of over 35% in size; note: potency is the fitted concentration of half-maximal effect; for viability: series mostly up to about 46 µM
Outline: as §1

[6] = Quantitative highthroughput screen to assess conditional lethalithy of SEM cells grown in Human Plasma-Like Medium with dialyzed fetal bovine serum (HPLM+ds) (AID 1963882); note: nearly all actives have a fitted effect of over 35% in size; note: potency is the fitted concentration of half-maximal effect; for viability: series mostly up to about 46 µM
Outline: as §1

[7] = Quantitative highthroughput screen to assess conditional lethalithy of SEM cells grown in RPMI1640 with unreated serum (RPMI+s) (AID 1963883); note: nearly all actives have a fitted effect of over 35% in size; note: potency is the fitted concentration of half-maximal effect
Outline: as §1

[8] = Quantitative highthroughput screen to assess conditional lethalithy of SEM cells grown in RPMI1640 with dialyzed fetal bovine serum (RPMI+ds) (AID 1963884); note: nearly all actives have a fitted effect of over 35% in size; note: potency is the fitted concentration of half-maximal effect; for viability: series mostly up to about 46 µM
Outline: as §1

[9] = Quantitative highthroughput screen to assess conditional lethalithy of NOMO1 cells grown in RPMI1640 with dialyzed fetal bovine serum (RPMI+ds) (AID 1963877); note: series mostly up to about 46 µM; nearly all actives have a fitted effect of over 30% in size
Outline: as §1

[10] = Cellular viability qHTS for adrenocortical cancer (ACC) cell line SW-13 (AID 1963989); settings: SW-13 ACC cells viability, CellTiter-Glo, 48 h; activity (max response): stronger effect = lower value;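 note: cells grown in serum-free medium with ITS supplement; nearly all actives have a fitted effect of over 65% in size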
Outline: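 IC50 and maximal-response values come from four-parameter logistic fits of titration data. SW-13 cells in serum-free medium received compounds (up to 46 uM final) for 48 h before CellTiter-Glo luminescence.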

[11] = Cellular viability qHTS for adrenocortical cancer (ACC) cell line NCI-H295R (AID 1963990); note: nearly all actives have a fitted effect of over 60% in size
Outline: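 Adrenocortical carcinoma cells, suspended at 300 000 cells/mL in serum-free DMEM plus ITS, rested overnight before pin transfer of compound. After two days' incubation, ATP-dependent luminescence was recorded and curve-fitted.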

SMILES	Potency [1]	Potency [2]	Potency [3]	Potency [4]	Potency [5]	Potency [6]	Potency [7]	Potency [8]	Potency [9]	activity (max response) [10] [%]	Potency [11]
COc1ccc(-c2cc(=O)c3c(O)cc(O[C@@H]4O[C@H](CO[C@@H]5O[C@@H](C)[C@H](O)[C@@H](O)[C@@H]5O)[C@@H](O)[C@H](O)[C@@H]4O)cc3o2)cc1O	inactive	inactive	inactive	inactive	inactive	inactive	inactive	–	–	–	–
Cc1cc(-c2nnc3n2CCCCC3)c(C)n1-c1ccccc1	inactive	inactive	inactive	inactive	inactive	inactive	–	inactive	–	–	–
C=C1C[C@@]2(O)O[C@@]3(C[C@H]2C(C)C)[C@H](C)CC[C@H]13	inactive	inactive	inactive	inactive	inactive	–	–	inactive	–	–	–
Cn1cc(-c2cnn3c(N)c(Br)c([C@H]4CCCNC4)nc23)cn1	2090 nM (active)	1320 nM (active)	2960 nM (active)	2640 nM (active)	2640 nM (active)	935 nM (active)	–	1050 nM (active)	–	–	–
O=C1CN2Cc3c(ccc(Cl)c3Cl)N=C2N1	inactive	–	–	–	–	inactive	–	–	inactive	2.15	inactive
Cc1cc(OCCCc2c(C(=O)O)n(Cc3cccnc3)c3c(-c4c(COc5ccc(N6CCN([S+](C)(=O)[O-])CC6)cc5)nn(C)c4C)cccc23)cc(C)c1Cl	inactive	inactive	inactive	inactive	inactive	inactive	–	18700 nM (active)	–	–	–
NS(=O)(=O)c1cc(C(=O)O)c(NCc2ccco2)cc1Cl	inactive	inactive	inactive	inactive	inactive	–	–	–	–	-1.8	inactive
O=C(NCCCCN1CCOCC1)c1cc2ccccc2o1	inactive	inactive	inactive	inactive	inactive	inactive	inactive	inactive	–	10.7	inactive
N#CC(=Cc1ccc(O)c(O)c1)C(=O)NCc1ccccc1	inactive	–	–	–	–	–	20900 nM (active)	–	inactive	–	–
CC(COc1ccccc1)N(CCCl)Cc1ccccc1 (centres undefined)	166 nM (active)	209 nM (active)	2350 nM (active)	2960 nM (active)	–	inactive	inactive	inactive	–	–	inactive
O=c1n(CCCN2CCN(c3cccc(Cl)c3)CC2)nc2ccccn12	inactive	inactive	inactive	inactive	–	–	–	inactive	–	-1.77	inactive
CCN(CC)CCn1c(=O)c(Cc2ccc(OC)cc2)nc2ccccc21	inactive	inactive	inactive	inactive	–	inactive	–	inactive	–	-3.48	inactive
COc1nc(-c2ccc3c(c2)OCO3)n(-c2ccc(NC(=O)CSc3ccccc3)cc2)n1	23500 nM (active)	20900 nM (active)	inactive	inactive	inactive	inactive	–	inactive	–	–	inactive
NC(=O)c1ccc(-c2nc(-c3ccc4c(c3)OCCO4)c(-c3ccccn3)[nH]2)cc1	inactive	inactive	inactive	inactive	inactive	inactive	inactive	–	–	-9.07	–
C[C@@H]1CCN(C(=O)CC#N)C[C@H]1N(C)c1ncnc2[nH]ccc12	inactive	inactive	inactive	inactive	inactive	inactive	inactive	inactive	–	–	–
COc1cc2ncn(-c3cc(OCc4ccccc4S(C)(=O)=O)c(C#N)s3)c2cc1OC	inactive	inactive	inactive	inactive	inactive	inactive	–	inactive	–	-11.8	–
O=C(O)C1=NC(C(=O)O)CC(C=CN2c3cc(O)c(OC4OC(CO)C(O)C(O)C4O)cc3CC2C(=O)O)=C1 (centres undefined)	inactive	inactive	inactive	inactive	–	inactive	inactive	inactive	–	–	–
CCCCN(CCCC)CC(O)c1cc(Cl)cc2c1-c1ccc(Cl)cc1C2=Cc1ccc(Cl)cc1 (centres undefined)	inactive	inactive	inactive	inactive	inactive	inactive	inactive	inactive	–	–	–
CN(C)N=Nc1nc[nH]c1C(N)=O	inactive	inactive	2640 nM (active)	–	–	inactive	–	833 nM (active)	–	–	–
